Screens as filed in PubChem BioAssay.
PLK1 PBD block = blocks phosphopeptide binding to human PLK1 polo-box domain | P53350 | Plk1 PBD binding of FITC phosphopeptide, fluorescence polarization | Potency, µM, without a hit: max response, negative = inhibition, actives largely listed as inhibitors | 2.8% of 360,000 active; further: potency means the concentration at half of the fitted maximal effect; series mostly up to about 57 µM; on the % scale 0 is the no-effect control and ±100 the full control effect; nearly all actives have a fitted effect of over 65% in size
G9a inh = blocks human histone lysine methyltransferase G9a; Potency, µM (top dose mostly 102 µM), without a hit: at the highest dose activity, negative = inhibition, usual class: inhibitors; AID 504332; G9a H3K9 monomethylation, AlphaScreen, 2 h; Q96KQ7; 8.8% of 350,000 active; further: potency means the concentration at half of the fitted maximal effect; on the % scale 0 is the no-effect control and ±100 the full control effect; nearly all actives have a fitted effect of over 75% in size
Target sequence (Q96KQ7 913-1193 limits assumed): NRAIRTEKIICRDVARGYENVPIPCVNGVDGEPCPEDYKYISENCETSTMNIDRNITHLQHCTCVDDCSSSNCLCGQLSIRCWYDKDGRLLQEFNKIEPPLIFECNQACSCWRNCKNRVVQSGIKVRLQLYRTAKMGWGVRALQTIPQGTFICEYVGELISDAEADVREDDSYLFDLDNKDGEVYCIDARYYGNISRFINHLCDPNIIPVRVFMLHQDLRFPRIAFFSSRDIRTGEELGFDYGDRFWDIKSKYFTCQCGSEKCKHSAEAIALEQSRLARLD
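AlphaScreen detection with an anti-monomethyl H3K9 antibody quantified product after a 2 h room-temperature reaction containing 500 nM biotinylated H3K9 peptide, 20 µM SAM and 20 nM enzyme, which had been preincubated 15 min with compound.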
BAZ2B inh = inhibitors of human BAZ2B bromodomain. Q9UIF8. AlphaScreen BAZ2B-H3K14Ac peptide displacement. Potency, µM (titrated, usually from 114 µM), for inactives: at the top dose activity change, negative = inhibition, hits mostly inhibitors. 4.4% of 360,000 active. AID 504333; further: potency means the concentration at half of the fitted maximal effect; on the % scale 0 is the no-effect control and ±100 the full control effect; nearly all actives have a fitted effect of over 60% in size
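Multi-concentration screen (max 110 uM) measuring displacement of acetylated histone H3 peptide from BAZ2B by AlphaScreen, using 50 nM protein, 50 nM peptide and 10 ug/mL streptavidin donor plus Ni-chelate acceptor beads.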
JMJD2A Tudor inh = inhibitors of human JMJD2A Tudor domain; O75164; AlphaScreen JMJD2A-Tudor / H3K4me3 peptide binding; Potency, µM (top dose mostly 114 µM), inactives show top-dose activity change, negative = inhibition, usual class: inhibitors; 4.4% of 390,000 active; AID 504339; further: potency means the concentration at half of the fitted maximal effect; on the % scale 0 is the no-effect control and ±100 the full control effect; nearly all actives have a fitted effect of over 50% in size
PI5P4Ka inh = PI5P4K alpha (human) kinase inhibition; P48426; PI5P4Kalpha enzyme, ADP-Glo luminescence, 60 min; stronger effect = lower value; max response, %; 1.2% of 330,000 active; active means max response of -50% or lower; inconclusive means between -30% and -50%; inactive means -30% or higher; further: value at the top dose of about 77 µM; on the % scale 0 is the no-effect control and ±100 the full control effect
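Single end-point luminescence (ADP-Glo) quantified ADP from PI5P4Kalpha turnover; ATP 5 microM final, 1 h at RT, 0.1% CHAPS and 0.28 mM EGTA in HEPES pH 7.4.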
HP1b chromo inh = HP1-beta chromodomain-methylated histone interaction inhibition. P83916. AlphaScreen HP1-beta / biotin-H3K9me3 peptide binding. Potency, µM (top dose mostly 114 µM), for inactives: top-dose activity change, negative = inhibition, usual class: inhibitors. 0.56% of 390,000 active; further: potency means the concentration at half of the fitted maximal effect; nearly all actives have a fitted effect of over 70% in size
Target sequence (P83916 whole entry, looked up): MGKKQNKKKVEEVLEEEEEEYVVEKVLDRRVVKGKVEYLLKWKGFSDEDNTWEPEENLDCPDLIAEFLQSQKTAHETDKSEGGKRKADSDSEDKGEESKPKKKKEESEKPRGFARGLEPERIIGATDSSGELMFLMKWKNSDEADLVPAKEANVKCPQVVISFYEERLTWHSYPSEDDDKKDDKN
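AlphaScreen: HP1-beta (50 nM) preformed 30 min with biotin-H3(1-18)K9me3 peptide (50 nM) in PBS pH 7.4, 0.01% Tween-20. Compound added for 30 min at RT, then streptavidin donor/nickel chelate acceptor beads (10 ug/mL) for 30 min.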
Numbers without * were called inactive; ? = inconclusive; . = no result shown; ! = not active in a repeat; [ ] = dose if it differs, or a comment. A selection: hits, their analogues and other compounds. The true share with any hit is near 12%. Unless noted, the call rests on the fitted dose curve; in most records, active means well fitted curve in the direction sought with a large enough effect; inconclusive means small, poorly fitted or top-dose-only effect, or another doubt; inactive means no such curve, though single readings can be large; an effect the other way counts as inactive or inconclusive.

SMILES | PLK1 PBD block | G9a inh | BAZ2B inh | JMJD2A Tudor inh | PI5P4Ka inh | HP1b chromo inh
COCCn1c(C)cc(O)c(C(c2ccccc2)N2CCN(c3ccccc3)CC2)c1=O (stereo unspecified) | . | ? | 3% | 8% | . | 27%[57 µM]
O=C(NCC1CCCO1)c1ccc2c(=O)n(CCc3ccccc3)c(=O)[nH]c2c1 (stereo unspecified) | -9% | 17%[2.33 µM] | -5% | -12% | -11 | 21%
COc1ccc(/C=C2\Sc3ccc(C(=O)N4CCOCC4)cc3N(C)C2=O)cc1 | -8% | -23% | -32% | 56µM* | 9 | -5%
CC(=C\c1ccccc1)/C=C1/SC(=S)N(C(C(=O)O)C(C)C)C1=O (stereo unspecified) | 30µM* | 35µM* | 71µM* | ? | -8 | ?
Fc1ccccc1Cn1c2[n+](c3ccc(C(F)(F)F)cc31)CCCCC2 | -2% | ? | . | ? | -6 | 33%
Cc1oc(-c2ccc(Cl)cc2)cc1C(=O)NC1CCN(Cc2ccccc2)CC1 | -3% | -30% | -13% | -18% | 5 | 0%
O=C(CCl)Nc1cc2[nH]c(=O)[nH]c2cc1Br | -18% | 50µM* | -21% | -7% | -2 | 27%
CCOC(=O)C1=NS(=O)(=O)NC(C)=C1 | -12% | . | . | 56µM* | -6 | 13%
N#C/C(=C/c1cn[nH]c1-c1ccc(Br)cc1)C(=O)O | -12% | -13%[59 µM] | -11% | -9% | -76* | 9%
CC(=O)c1ccc(OCC(O)CN2CCN(CC(O)COc3ccc(C(C)=O)cc3)CC2)cc1 (stereo unspecified) | -8% | -1%[59 µM] | 3% | -1% | -7 | 16%
CC1CC(C)CN(C(=O)c2ccc(-c3ccc([N+](=O)[O-])cc3)o2)C1 (stereo unspecified) | -23% | 11µM* | 35µM* | 45µM* | -19 | ?
O=C(N/N=C/c1cc(Br)cc(Br)c1O)c1cccc(S(=O)(=O)N2CCOCC2)c1 | 49% | 45%[59 µM] | -1% | 89µM* | -5 | 0%
Cc1ccc(CN2CCSc3ccc(C(=O)NCc4ccco4)cc32)cc1 | -9% | 71µM* | -18% | -32% | 1 | -9%
O=C(C=P(c1ccccc1)(c1ccccc1)c1ccccc1)c1ccccc1-c1ccccc1C(=O)C=P(c1ccccc1)(c1ccccc1)c1ccccc1 | ? | . | . | 45µM* | -65* | ?
O=C(/C=C/c1ccccc1)CC(=O)c1ccccc1O | -5% | 16µM* | ? | 25µM* | 1 | -24%
O=[N+]([O-])c1ccc(Cl)c(/C=N/N2CCN(Cc3ccc(Cl)cc3)CC2)c1 | 0% | 10µM* | 22µM* | 23% | -6 | 23%
Cc1c(C)n(CC(O)CN(CCO)CCO)c2ccccc12 (stereo unspecified) | 0% | -12%[59 µM] | -32% | ? | -3 | 1%
Cc1ccc(C(=O)NCC(=O)OCC(=O)Nc2cc(S(=O)(=O)N3CCOCC3)ccc2Cl)s1 | -18% | . | . | -29% | 4 | 20%
COc1cc(/C=N/NS(=O)(=O)c2ccc(C)cc2)ccc1OCc1cccc(C(=O)O)c1 | -17% | 4% | -20% | -21% | 1 | 21%
CCNc1ncc2ncc(=O)n(CCOC)c2n1 | . | -10%[0.501 µM] | . | . | . | .
Cc1ccc2c(=O)c(C(=O)c3ccccc3)cn(CC(=O)Nc3ccc4c(c3)OCCO4)c2n1 | . | -2%[59 µM] | 3%[57.1 µM] | -4% | . | 19%
CC1(C)CC(=O)C(C(c2ccc3c(c2)OCO3)C2C(=O)CC(C)(C)CC2=O)C(=O)C1 | 17µM* | . | . | . | -17 | .
CCC(C(=O)Nc1ccccc1Cl)n1nc(C)c2c(C)n(-c3ccccc3)nc2c1=O (stereo unspecified) | 21µM* | 30% | -24% | ? | -10 | -15%
CCOC(=O)Cc1csc(NC(=O)NC2(C(F)(F)F)Oc3ccccc3O2)n1 | 12µM* | 8.9µM* | ? | -6% | . | 13%
Cc1ccc(CN2CCCn3nc(C(=O)NCc4cc(C)ccc4C)cc3C2=O)cc1 | . | 5%[59 µM] | -20% | -28% | . | 7%
SMILES | PLK1 PBD block | G9a inh | BAZ2B inh | JMJD2A Tudor inh | PI5P4Ka inh | HP1b chromo inh
CC(C)(C)c1cc(C(=O)O)n[nH]1 | -5% | 13µM* | ? | 50µM* | . | -5%
CSc1nc2ccsc2c(=O)n1-c1ccccc1 | 2% | -4% | -4% | 7% | 1 | 37%
O=C(N/N=C\c1ccc(CNS(=O)(=O)c2ccccc2)o1)C(=O)Nc1ccc(F)cc1 | 2% | -8% | -4% | -10% | -4 | 24%
COc1ccccc1NC(=O)CC(NC1CCCCC1)C(=O)O (stereo unspecified) | 2% | 50µM* | -23% | -3% | 13 | 11%
CCNc1nc(N)nc(Oc2ccc(OCC(=O)OC)nn2)n1 | . | -27%[59 µM] | -1% | -10% | . | 21%
N#Cc1ccccc1N=Cc1ccc(Br)cc1 | ? | 5%[59 µM] | 3% | 11%[57.1 µM] | -5 | 0%
COCCNC(=O)C1CCCN(Cc2ccc(C)cc2)CC1 (stereo unspecified) | -11% | . | . | . | -1 | .
COc1cc2c(CCNC(C)=O)c[nH]c2cc1O | -5% | 20µM*! | . | -1% | 0 | 27%
O=C1C=C(N(CCO)Cc2ccccc2)c2ccccc2C1=O | -26% | 50µM* | ? | -35% | -9 | ?
COc1cccc(CNC(=O)Cc2nc3nc(C)cc(C)n3n2)c1 | -2% | 9%[59 µM] | -4% | 7% | -1 | 35%
COc1ccccc1NC(=O)C(=O)N/N=C(\C)CC(=O)Nc1ccccn1 | 1% | . | 79µM* | -8% | 4 | 44%
CN(C)S(=O)(=O)c1cc(NC(=O)CN2CCc3ccccc32)ccc1Cl | -10% | 16µM* | -15% | -17% | -5 | 1%
Cc1cccc(OC(C)C(=O)Nc2nc(-c3ccncc3)cs2)c1 (stereo unspecified) | ? | 35µM* | 5% | -5% | 0 | 22%
COc1cc(C(CC(=O)Nc2cc(C)ccn2)N2Cc3ccccc3C2=O)cc(OC)c1OC (stereo unspecified) | 2% | 16% | 10% | 4% | -6 | 21%
Cc1[nH]c2ccccc2c1C1C(c2ccccc2)=NN=C(C(C)C)N1O (stereo unspecified) | -12% | 6.3µM* | -31% | -34% | . | 1%
O=C(c1ccc2c(c1)N(Cc1ccc(F)cc1)C(=O)c1ccccc1S2(=O)=O)N1CCCCCC1 | . | -29%[59 µM] | -12% | -20% | . | 16%
c1ccc(-c2ccc3c(c2)c2c4n3CCN=C4CCC2)cc1 | 30µM* | 20µM* | ? | 56µM* | . | -23%
